# From PubChem BioAssay (EPA / NIEHS)
# Inconclusive results are not listed. Some structures have more than one record in an assay (separate samples or runs), and their calls can disagree. Active and inactive are the calls of the source. How the source made its calls: active means hit-call score of the fitted dose curve at least 0.9, where 1 is the maximum; inconclusive means response in the unintended direction; inactive means score below 0.9.
# Assay: ATG_XTT_Cytotoxicity: Cytotoxicity Assessment in the Attagene TRANS-FACTORIAL HepG2 Assay (AID 2283584);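 on AC50: cells exposed to compound for 24 h before reading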
# Method: ATG_XTT_Cytotoxicity is a cell-based, single-readout assay that uses HepG2, a human liver cell line, with measurements taken at 24 hours after chemical dosing in a 24-well plate.ATG_XTT_Cytotoxicity is one of one assay component(s) measured or calculated from the ATG_XTT_Cytotoxicity assay. It is designed to make measurements of cell number, a form of viability reporter, as detected with […] signals by XTT cytotoxicity assay technology.Data from the assay component ATG_XTT_Cytotoxicity was analyzed into 1 assay endpoint. This assay endpoint, ATG_XTT_Cytotoxicity, was analyzed in the positive analysis fitting direction relative to DMSO as the negative control and baseline of activity. Using a type of viability reporter, loss-of-signal activity can be used to understand changes in the viability. Furthermore, this assay endpoint can be referred to as a primary readout, because the performed assay has only produced 1 assay endpoint. To generalize the intended target to other relatable targets, this assay endpoint is annotated to the cell cycle intended target family, where the subfamily is cytotoxicity.
# Human liver HepG2 cells are transiently transfected with multiple reporter transcription units (MRTUs) in 6-well plates using FuGene 6 reagent (Roche; 3 ml FuGene/1 mg DNA). The MRTU constructs are regulated by a cis-regulating element (promoter). […] A major difference between the CIS and TRANS system is that in CIS activities of endogenous TFs are measured, whereas the TRANS assay evaluates changes in activities of exogenous, chimeric NR-Gal4 proteins. […] At the end of 24 hour incubation, total RNA was isolated using TriZol reagent (Invitrogen). The isolated RNA is then reverse-transcribed using oligo(dT) primer and Mo-MLV reverse transcriptase (Invitrogen) with DNAse I (Ambion) treatment for 30 min. The one-tenth of the produced cDNA was amplified by PCR using Taq DNA polymerase (Invitrogen) and two reporter sequence-specific primers. The PCR products were fluorescently labeled by primer extension with 6-arboxyfluorescein (6-FAM) 5'-labeled reporter sequence-specific primer (2 min at 95 C, 20 s at 68 C and 10 min at 72 C) and these products were digested with 5U of HpaI (New England Biolabs) for 2h at 37 C. The fragments were purified using Qiaquick PCR columns (Qiagen), analyzed on an ABI 3130xL genetic analyzer (Applied Biosystems) with peak positions identified by using a set of X-rhodamine (ROX)-labeled MapMarker1000 molecular weight standards (BioVentures). The raw capillary electrophoresis data was processed using Attagraph software (Attagene).
Structure (SMILES),outcome,AC50
C[C@]12CC[C@@H]3c4ccc(O)cc4CC[C@H]3[C@@H]1CC[C@H]2O,inactive,–
CN1C(=O)CC[C@H]1c1cccnc1,inactive,–
c1ccc2n[nH]nc2c1,inactive,–
CCO[Si](CCCNC(N)=O)(OCC)OCC,inactive,–
Cc1c2ccccc2c(C)c2c1ccc1ccccc12,inactive,56.2 µM (active)
CCCCCCCCCCCC[N+](C)(C)C,inactive,–
Cc1oc2c(NC(=O)c3c(Cl)cccc3Cl)cccc2c1C(C)(C)O,inactive,–
O=C(Nc1ccc(Cl)cc1)Nc1ccc(Cl)c(Cl)c1,inactive,–
O=C1c2ccccc2C(=O)N1CCc1noc(-c2ccc(CN3CCCCCC3)s2)n1,inactive,–
CCN(Cc1cccc(S(=O)(=O)O)c1)c1ccc(C(=C2C=CC(=[N+](CC)Cc3cccc(S(=O)(=O)O)c3)C=C2)c2ccccc2S(=O)(=O)[O-])cc1,inactive,–
O=CCCCC=O,inactive,–
Cc1cccc2ccccc12,inactive,–
CCCCCCCCOc1ccc(C(=O)c2ccccc2)c(O)c1,inactive,–
CCCCCCCCCCCO,inactive,–
CCCCOC(=O)CC(CC(=O)OCCCC)(OC(C)=O)C(=O)OCCCC,inactive,–
OCCO,inactive,–
CCCCOC(=O)c1ccc(O)cc1,inactive,–
O=c1[nH]sc2ccccc12,inactive,–
Cc1ncc(CO)c(CO)c1O,inactive,–
CC(=O)N1CCN(c2ccc(OC[C@H]3CO[C@](Cn4ccnc4)(c4ccc(Cl)cc4Cl)O3)cc2)CC1,inactive,–

Structure (SMILES),outcome,AC50
CN(C)c1ccc(C(=C2C=CC(=[N+](C)C)C=C2)c2ccc(N(C)C)cc2)cc1,–,12.3 µM (active)
O=C(OCCCCCCOC(=O)c1ccccc1)c1ccccc1,inactive,–
Cc1ccc2oc(CN(Cc3ccccc3)C(=O)Nc3c(F)cc(F)cc3F)c(-c3ccc(Cl)cc3)c2c1,inactive,–
CCCCCCCC[Si](OCC)(OCC)OCC,inactive,–
O=c1c(-c2ccc(O)cc2)coc2cc(O)cc(O)c12,inactive,–
CCCCCc1ccc(N)cc1,inactive,–
Clc1ccccc1C(c1ccccc1)(c1ccccc1)n1ccnc1,–,24.2 µM (active)
COc1cc(C(=O)NC2CCN(C)CC2)ccc1Nc1ncc2c(n1)N(C1CCCC1)CC(F)(F)C(=O)N2C,inactive,–
Cc1cc(F)ccc1-c1cc(N2CC[C@@H](O)[C@H]2CO)ncc1N(C)C(=O)C(C)(C)c1cc(C(F)(F)F)cc(C(F)(F)F)c1,–,23.3 µM (active)
CC/C(=C(/CC)c1ccc(O)cc1)c1ccc(O)cc1,inactive,–
CC(O)CC(C)(C)O (stereo not given),inactive,–
Cc1ccc(C(C)C)cc1,inactive,–
CCCCCCCCOC(=O)c1cc(O)c(O)c(O)c1,inactive,–
O=C1O[C@H]([C@@H](O)CO)C(O)=C1O,inactive,–
CN1C(=O)N(c2ccccc2Br)Cc2cnc(Nc3ccc4c(c3)OCC(CO)O4)nc21 (stereo not given),inactive,–
c1ccc2ccccc2c1,inactive,–
C[C@]12CC[C@@H]3c4ccc(O)cc4CC[C@H]3[C@@H]1CCC2=O,inactive,–
CC1(C)NC(=O)N(c2ccc([N+](=O)[O-])c(C(F)(F)F)c2)C1=O,inactive,–
O=C1CCC(C2CCCCC2)CC1,inactive,–
